{"source": "PubChem BioAssay AID596", "about": "(National Center for Advancing Translational Sciences (NCATS), 2007)", "note": "The whole screen tested about 71,000 compounds, of which about 1,400 (2%) were called active. Not shown: some 3% with an inconclusive outcome. The sample holds actives, similar compounds and a random draw of the others, so the mix is not that of the screen. Calls follow the shape of the dose curve; as a rule, active = well fitted curve in the direction sought with a large enough effect; inconclusive = small, poorly fitted or top-dose-only effect; inactive = no such curve, though single readings can be large or run the other way. % is scaled to controls: 0 for no effect and ±100 for the full control effect; potency is read from the fitted curve at half-maximal effect.", "data": [{"molecular_target": "Microtubule-associated protein tau (Homo sapiens) (UniProt P10636)", "sequence (P10636 whole entry, looked up)": "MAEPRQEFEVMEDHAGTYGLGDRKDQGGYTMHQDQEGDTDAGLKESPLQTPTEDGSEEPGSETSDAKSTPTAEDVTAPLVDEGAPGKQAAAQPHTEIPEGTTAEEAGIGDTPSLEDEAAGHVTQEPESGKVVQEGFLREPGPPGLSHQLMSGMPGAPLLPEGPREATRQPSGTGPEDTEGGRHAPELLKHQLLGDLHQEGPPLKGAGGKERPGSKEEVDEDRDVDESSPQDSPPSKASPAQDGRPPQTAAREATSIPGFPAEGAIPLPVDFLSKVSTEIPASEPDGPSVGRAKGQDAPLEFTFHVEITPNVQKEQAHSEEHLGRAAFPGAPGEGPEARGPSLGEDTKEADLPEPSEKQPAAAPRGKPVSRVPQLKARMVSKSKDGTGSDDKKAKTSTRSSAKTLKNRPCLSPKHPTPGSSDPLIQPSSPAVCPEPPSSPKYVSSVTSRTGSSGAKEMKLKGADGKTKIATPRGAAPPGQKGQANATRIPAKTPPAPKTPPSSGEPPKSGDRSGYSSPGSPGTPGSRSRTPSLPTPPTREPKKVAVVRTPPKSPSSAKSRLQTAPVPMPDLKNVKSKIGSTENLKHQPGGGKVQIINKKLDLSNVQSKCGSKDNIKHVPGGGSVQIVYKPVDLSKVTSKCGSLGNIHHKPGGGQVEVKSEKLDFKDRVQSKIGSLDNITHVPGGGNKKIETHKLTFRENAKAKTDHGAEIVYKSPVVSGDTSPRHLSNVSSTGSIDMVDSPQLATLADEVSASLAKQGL", "test": "qHTS Assay for Tau Filament Binding;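 also: actives lower thioflavin S fluorescence by blocking filaments or displacing dye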", "details": "recombinant tau filaments, thioflavin S fluorescence, 15 h, filaments grown with octadecylsulfate alongside compound; series mostly up to 57.1 µM; activity change, negative = inhibition: at the top concentration", "source_text": "NIH Molecular Libraries Screening Centers Network [MLSCN]\nNIH Chemical Genomics Center [NCGC]\nAssay Provider: Jeffrey A. Kuret, Ohio State University\nTau monomers form filaments in vitro in the presence of anionic detergents or fatty acids. The dye Thioflavine S (ThS) binds to tau filaments and upon binding, increases in fluorescence several fold. Small molecules that displace ThS binding or prevent filament binding are identified by a reduction in ThS fluorescence. This assay used histidine-tagged, recombinant human tau protein containing the products of exons 2, 3, and 10 that was provided by Jeff Kuret, Ohio State University. To form filaments, 1 uM tau was incubated with 30 uM sodium octadecylsulfate (ODS) in reagent buffer (10 uM thioflavine S, 5 mM 1,4-dithioerythreitol (DTT), 100 mM sodium chloride, 10 mM HEPES pH 7.4) for 15 hrs at 37 C.\nNCGC Assay Protocol Summary:\nAssay Steps. Two uL/well of 2 uM tau in reagent buffer (10 uM thioflavine S, 5 mM DTT, 100 mM sodium chloride, 10 mM HEPES pH 7.4) was dispensed into solid black 1536-well plates. Twenty-three nL compound was transferred to the assay plate after which 2 uL/well of 60 uM ODS in reagent buffer was dispensed for a final assay volume of 4 uL /well. Following 15 hours of incubation at 37 C, fluorescence was detected by an Envision (Perkin Elmer) using 450/8 nm excitation and 510/23 nm emission.\nKeywords: NIH Roadmap, MLSCN, MLI, MLSMR, qHTS, NCGC, Alzheimer's disease, Neurofibrillary lesions, tau, tubulin assembly, microtubule stability, cytoskeletal integrity, fibrillization, thioflavin dyes, Amyloidgenic", "values": [{"compound": "COC(=O)N1CCC2(CCCN(c3ccncc3)C2)CC1", "activity change, negative = inhibition": "19.9% (inactive)"}, {"compound": "FC(F)(F)c1cc(-c2ccco2)nc(N2CCOCC2)n1", "activity change, negative = inhibition": "4% (inactive)"}, {"compound": "COc1ccc(F)cc1S(=O)(=O)Nc1ccc2c(c1)OCO2", "activity change, negative = inhibition": "-5.1% (inactive)"}, {"compound": "C[N+](C)(CCCCCC[N+](C)(C)CCCN1C(=O)c2cccc3cccc(c23)C1=O)CCCN1C(=O)c2cccc3cccc(c23)C1=O", "Potency": "2 µM (active)"}, {"compound": "COC(=O)c1ccc(C(NC(=O)OCc2ccccc2)/C(C)=C/[C@@H](C)C(=O)NCc2cc(C)on2)cc1", "note": "(some centres undefined)", "activity change, negative = inhibition": "-4.6% (inactive)"}, {"compound": "CNc1nc(-c2ccccc2OC)nc2ccccc12", "Potency": "12.6 µM (active)"}, {"compound": "CCCCN(CC)C(=O)CN(C)S(=O)(=O)c1cccc2nsnc12", "activity change, negative = inhibition": "-4.7% (inactive)"}, {"compound": "COC(=O)[C@@]1(C)C=C[C@@H](Cc2ccccc2)N1C(C)=O", "activity change, negative = inhibition": "-6.5% (inactive)"}, {"compound": "O=c1c(-c2cccs2)nc2cnc(Oc3ccccc3)nc2n1-c1ccccc1", "activity change, negative = inhibition": "47.6% (inactive)"}, {"compound": "COC(=O)C1=C(C)NC2=C(C(=O)c3ccccc32)C1c1ccc(-c2ccc(C(=O)O)cc2)o1", "note": "(centres undefined)", "Potency": "25.1 µM (active)"}, {"compound": "Cc1ccc(C2CC(c3cccc(Br)c3)n3nc(N)nc3N2)cc1", "note": "(centres undefined)", "activity change, negative = inhibition": "-30% (inactive)"}, {"compound": "COC(=O)C1(C)C=CC2(CCCCC2)N1C(C)=O", "note": "(centres undefined)", "activity change, negative = inhibition": "-2.6% (inactive)"}, {"compound": "O=C(CSc1nc2[nH]ncc2c(=O)n1-c1ccccc1)N1CCCc2ccccc21", "activity change, negative = inhibition": "13.4% (inactive)"}, {"compound": "Nc1cc(=O)nc(SCc2ccccc2)n1Cc1ccco1", "activity change, negative = inhibition": "-10.8% (inactive)"}, {"compound": "CCCCCC(=O)Nc1ccc2oc(-c3ccncc3)nc2c1", "activity change, negative = inhibition": "-29.6% (inactive)"}, {"compound": "CC(C)OCCCNc1nc2c(c(=O)n(Cc3ccccc3F)c(=O)n2C)n1C", "activity change, negative = inhibition": "8.7% (inactive)"}, {"compound": "Cc1ccc2c(NC(=O)C3CC3)cccc2n1", "activity change, negative = inhibition": "-1.6% (inactive)"}, {"compound": "CCn1c(COc2cccc(OC)c2)nnc1SCC(=O)N1CCOCC1", "activity change, negative = inhibition": "3% (inactive)"}, {"compound": "Cc1cccc(NC(=O)CSC(N)=O)c1C", "activity change, negative = inhibition": "3.4% (inactive)"}, {"compound": "C1CCC2OC2C1", "note": "(centres undefined)", "activity change, negative = inhibition": "2.7% (inactive)"}, {"compound": "CC[C@@H]1Cc2cc(O)ccc2C2=C1c1ccc(O)cc1C[C@H]2CC", "Potency": "25.1 µM (active)"}, {"compound": "CCOc1cc(C(=S)N2CCOCC2)ccc1O", "Potency": "inactive"}, {"compound": "COC(=O)[C@H]1C[C@@H]1[C@H](NC(=O)Oc1ccc(F)cc1)c1ccccc1", "activity change, negative = inhibition": "-3.2% (inactive)"}, {"compound": "c1cnn(-c2cc(N3CCOCC3)ncn2)c1", "activity change, negative = inhibition": "-1.2% (inactive)"}, {"compound": "CCc1ccc(N(CC)c2ncnc3nc[nH]c23)cc1", "activity change, negative = inhibition": "14.7% (inactive)"}, {"compound": "COc1ccc(C(=O)Nc2ccc3c(c2)OCO3)cc1OC", "activity change, negative = inhibition": "-6% (inactive)"}, {"compound": "CC(C)[C@H](CO)Nc1nc(Nc2cc(N)cc(Cl)c2)c2ncn(C(C)C)c2n1", "Potency": "31.6 µM (active)"}, {"compound": "O=C(Cl)c1ccccc1[N+](=O)[O-]", "activity change, negative = inhibition": "8% (inactive)"}, {"compound": "Cc1ccccc1NC(=O)c1ccccc1", "activity change, negative = inhibition": "0.4% (inactive)"}, {"compound": "COc1ccccc1-c1nc(NCCNC(C)=O)c2ccccc2n1", "activity change, negative = inhibition": "-3.8% (inactive)"}, {"compound": "CC1=Nn2c(nnc2-c2ccccc2)SC1", "activity change, negative = inhibition": "1.3% (inactive)"}, {"compound": "O=C1c2ccccc2C(O)N1Cc1ccccc1", "note": "(centres undefined)", "activity change, negative = inhibition": "2.9% (inactive)"}, {"compound": "CCOC(=O)c1cn(CC(=O)Nc2ccc(C(C)C)cc2)nn1", "activity change, negative = inhibition": "-18% (inactive)"}, {"compound": "CCS(=O)(=O)N(C)[C@@H]1c2cc(C#N)ccc2OC(C)(C)[C@H]1O", "Potency": "39.8 µM (active)"}, {"compound": "CCCCCCN(C(=O)CCCCCN1C(=O)NC(c2ccc(C(F)(F)F)cc2)C(C(=O)OCc2ccccc2)=C1C)C(C(=O)NCCCC)c1ccc(OCC(=O)OC)c(C(=O)OC)c1", "note": "(centres undefined)", "activity change, negative = inhibition": "72.4% (inactive)"}, {"compound": "Cc1ccnc(SCCn2c(N(C)Cc3ccccc3)nc3c2c(=O)n(C)c(=O)n3C)n1", "activity change, negative = inhibition": "0.1% (inactive)"}, {"compound": "O=c1c2ccccc2oc2nc(C3CCCCC3)n(Cc3ccco3)c(=O)c12", "activity change, negative = inhibition": "-13.1% (inactive)"}, {"compound": "CN1CCN(c2ccc(NC(=O)COc3ccc(Cl)cc3Cl)cc2)CC1", "activity change, negative = inhibition": "3.5% (inactive)"}, {"compound": "COc1ccc(CCn2c(=N)c(C(=O)NCc3ccco3)cc3c(=O)n4cccc(C)c4nc32)cc1", "Potency": "2 µM (active)"}, {"compound": "N=C(CC(=O)Nc1ccccn1)c1ccccc1", "activity change, negative = inhibition": "-2.3% [at 11.4 µM] (inactive)"}, {"compound": "O=C(OCC(COC(=O)c1ccccc1)(COC(=O)c1ccccc1)COC(=O)c1ccccc1)c1ccccc1", "activity change, negative = inhibition": "2.5% (inactive)"}, {"compound": "O=C(C(Cc1ccccc1)n1cccc1)N1CCN(C2CCCCC2)CC1", "note": "(centres undefined)", "activity change, negative = inhibition": "-11.5% (inactive)"}, {"compound": "CC1(CCC(=O)OC2CCCCC2)OCCO1", "activity change, negative = inhibition": "-1.1% [at 11.4 µM] (inactive)"}, {"compound": "CCc1ccc(CCC(=O)Nc2ccc(S(N)(=O)=O)cc2)o1", "activity change, negative = inhibition": "-6.1% (inactive)"}, {"compound": "CC(=O)Oc1ccccc1C(=O)Nc1ncc([N+](=O)[O-])s1", "activity change, negative = inhibition": "0.6% (inactive)"}, {"compound": "Cc1cccc(C(=O)O)c1[N+](=O)[O-]", "activity change, negative = inhibition": "11.9% (inactive)"}, {"compound": "CCCC1CC(C)(C(=O)Cn2[nH]c(=O)ccc2=O)OC1=O", "note": "(centres undefined)", "activity change, negative = inhibition": "0% (inactive)"}, {"compound": "Cc1nn2c(c1-c1ccccc1)N=C(c1ccco1)CC2c1ccccc1", "note": "(centres undefined)", "Potency": "10 µM (active)"}, {"compound": "CCc1ccc2oc(-c3ccc(N)cc3)nc2c1", "Potency": "25.1 µM (active)"}, {"compound": "Cc1nn2c3cc(N4CCOCC4)ccc3nc2c2ccccc12", "Potency": "12.6 µM (active)"}, {"compound": "CN(C(=O)COc1nnc(-c2cccs2)c(-c2cccs2)n1)c1ccccc1", "Potency": "25.1 µM (active)"}, {"compound": "NC[C@@H]1O[C@H](O[C@@H]2[C@H](O[C@@H]3O[C@H](CO)[C@@H](COC[C@H]4O[C@@H](CN)[C@@H](O)[C@@H](O)[C@@H]4N)[C@@H]3O)[C@@H](O)[C@@H](N)C[C@H]2N)[C@@H](N)[C@H](O)[C@@H]1O", "activity change, negative = inhibition": "-1.7% [at 25.6 µM] (inactive)"}, {"compound": "O=C(CSc1nnc(Cc2ccccc2)n1-c1ccccc1)N1CCOCC1", "activity change, negative = inhibition": "-4% (inactive)"}, {"compound": "COc1ccc(N2C(=O)c3cccc4cccc(c34)C2=O)nn1", "activity change, negative = inhibition": "9.7% (inactive)"}, {"compound": "O=Cc1c(Cl)cccc1Cl", "activity change, negative = inhibition": "4.8% (inactive)"}, {"compound": "CCOC(=O)CSc1nnc(NC(=O)c2cccc(S(=O)(=O)N3CCCCC3)c2)s1", "activity change, negative = inhibition": "5.8% (inactive)"}, {"compound": "CC(=O)N1CCN(c2ccc(NCc3ccc(C(C)C)cc3)cc2)CC1", "Potency": "25.1 µM (active)"}, {"compound": "CC(C)C[C@@H](CC(=O)N[C@@H](CCC(=O)O)CC(=O)O)NC(=O)[C@@H]1CCCC[C@H]1NC(=O)C[C@@H](NC(=O)C[C@H](CO)NC(=O)[C@@H]1CCCC[C@H]1N)C(C)C", "activity change, negative = inhibition": "-3.3% (inactive)"}, {"compound": "CC(C)Nc1nc(N(c2ccccc2)c2ccccc2)nc(-n2ccnc2)n1", "activity change, negative = inhibition": "5% (inactive)"}, {"compound": "Cc1nn(C(=O)c2ccoc2C)c(N)c1-c1ccccc1", "activity change, negative = inhibition": "-16.2% (inactive)"}, {"compound": "COc1ccccc1NC(=O)C1=C(C)NC2=C(C(=O)CCC2)C1c1ccc(C)o1", "note": "(centres undefined)", "activity change, negative = inhibition": "0.5% (inactive)"}, {"compound": "Cc1ccc2nc(-c3ccccc3)cc(C(=O)O)c2c1", "activity change, negative = inhibition": "1.3% (inactive)"}, {"compound": "CCCC(=O)Nc1ccc2c(c1)nc1n2CCSC1", "activity change, negative = inhibition": "-16.2% (inactive)"}, {"compound": "COc1ccccc1CNc1nc(-c2c(C)noc2C)nc2ccccc12", "activity change, negative = inhibition": "91.2% (inactive)"}, {"compound": "CC(C)n1c(SCC(=O)Nc2ccccc2N2CCCCC2)nc2c1c(=O)n(C)c(=O)n2C", "activity change, negative = inhibition": "5% (inactive)"}, {"compound": "CO[C@@H]1/C=C\\O[C@]2(C)Oc3c(C)c(O)c4c(O)c(c(CN(C)C)c(O)c4c3C2=O)NC(=O)/C(C)=C\\C=C[C@@H](C)[C@@H](O)[C@H](C)[C@@H](O)[C@H](C)[C@H](OC(C)=O)[C@@H]1C", "activity change, negative = inhibition": "3.4% [at 11.4 µM] (inactive)"}, {"compound": "COc1ccc(Cl)cc1S(=O)(=O)Nc1cccc(C(=O)O)c1", "activity change, negative = inhibition": "11.9% (inactive)"}, {"compound": "CCOC(=O)Cn1c2c(c(-c3ccccc3OC)cc1=O)CCCC2", "activity change, negative = inhibition": "0.5% (inactive)"}, {"compound": "CCCCN(C)C(=O)c1ccc2c(c1)N(CC)C(=O)c1ccccc1S2(=O)=O", "activity change, negative = inhibition": "5.4% (inactive)"}]}]}
